Rtt109 Vps75: inhibitors of Candida albicans Rtt109/Vps75 histone acetyltransferase. AID 540336. inhibition, % at 34.9 µM. purified Rtt109/Vps75, ThioGlo CoA-SH fluorescence, 4 h. hit rate 0.16% among 330,000. Q5AAJ8;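 active means inhibition of at least 50% in every replicate; inconclusive means best replicate reaches 50% inhibition but some replicates fall short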
ABHD5 PLIN5 PPI: blocks binding of human ABHD5 to perilipin-5 | Split G. princeps luciferase complementation, luminescence, 4 h | inhibition, % at 4 µM | hit rate 0.78% among 360,000 | AID 602281;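 active means inhibition above the mean inhibition across every tested compound plus 3 SD, cut at about 22% in these data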;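 further: 0% = DMSO only wells and the 100% control is not disclosed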
Target sequence (Q00G26 whole entry, looked up): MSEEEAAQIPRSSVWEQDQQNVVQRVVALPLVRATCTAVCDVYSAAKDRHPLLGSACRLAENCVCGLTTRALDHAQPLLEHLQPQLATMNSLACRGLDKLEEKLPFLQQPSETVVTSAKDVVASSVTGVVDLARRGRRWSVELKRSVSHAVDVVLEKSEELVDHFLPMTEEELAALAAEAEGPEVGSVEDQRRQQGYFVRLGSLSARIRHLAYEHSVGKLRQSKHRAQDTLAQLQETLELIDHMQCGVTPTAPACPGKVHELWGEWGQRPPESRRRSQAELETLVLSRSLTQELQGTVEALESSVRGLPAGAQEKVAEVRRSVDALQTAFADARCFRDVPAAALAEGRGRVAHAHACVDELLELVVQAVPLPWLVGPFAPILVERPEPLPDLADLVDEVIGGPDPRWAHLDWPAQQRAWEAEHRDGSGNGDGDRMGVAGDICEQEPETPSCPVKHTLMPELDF
Target sequence (Q8WTS1 whole entry, looked up): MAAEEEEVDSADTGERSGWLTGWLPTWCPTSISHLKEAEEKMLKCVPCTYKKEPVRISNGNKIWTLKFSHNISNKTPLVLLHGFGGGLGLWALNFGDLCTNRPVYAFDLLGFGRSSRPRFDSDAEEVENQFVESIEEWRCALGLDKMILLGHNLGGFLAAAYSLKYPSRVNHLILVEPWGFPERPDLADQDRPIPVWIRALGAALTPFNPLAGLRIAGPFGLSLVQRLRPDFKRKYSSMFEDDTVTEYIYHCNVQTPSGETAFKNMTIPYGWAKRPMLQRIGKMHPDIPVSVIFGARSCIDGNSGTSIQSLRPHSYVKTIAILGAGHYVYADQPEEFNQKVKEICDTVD
HGIII-sPLA2 inh: Inhibits HGIII-sPLA2 liposome hydrolysis, primary screen; inhibition, % at 12.2 µM; Q9NZ20; QFRET BODIPY PC-A2 liposome hydrolysis, fluorescence; AID 743126; hit rate 0.56% among 370,000;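 active means inhibition above mean plus 3 SD of compounds lying within the high and low control bounds, cut at about 19% in these data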;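 further: 0% = median of test compound wells and 100% = no enzyme DMSO wells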
DAGLB inh: blocks human DAGLB lipase activity. inhibition, % at 5.17 µM. hit rate 0.059% among 340,000. Q8NCG7. HEK293T DAGLB membrane lysate, EnzChek fluorogenic substrate; in the data active means inhibition above about 34%;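 further: 0% = enzyme with vehicle and 100% = wells lacking enzyme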
Myeloid diff 2: compounds promoting myeloid differentiation; ER-HoxA9 myeloid progenitors, lysozyme-GFP differentiation, flow cytometry; calls only at 10 µM; hit rate 1% among 360,000; AID 624256;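 active means normalized GFP-positive differentiation at or above the plate's own cutoff, the solvent-only control mean plus 3 SD; inconclusive means no clear call, values can overlap the other calls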;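 further: cells exposed to compound for four days before flow analysis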
Cardio protect: modulators protecting cardiomyocytes from myocardial damage; H9c2 cardiomyocytes, H2O2 injury protection, ATPLite, 2 h; protection from H2O2 cell death, % at 20 µM; hit rate 0.63% among 360,000; AID 588492;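 active means compounds giving at least 50% protection of heart cells from peroxide-induced death in the single-dose screen, raw or plate-pattern-corrected value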;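 further: 0% = DMSO wells with peroxide and 100% = DMSO wells without peroxide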
Myeloid diff: promotes myeloid progenitor differentiation. hit rate 2% among 2,300. ER-HoxA9 myeloid progenitors, GFP/Mac1 double-positive flow. calls only. AID 651706. shares compounds with Myeloid diff 2;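 active means share of green or green-and-red cells above 9 and 9% in run 1 or 4 and 3% in run 2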
GFP autofluor: counter-screen for myeloid differentiation promoters: compound fluorescence | shares compounds with Myeloid diff 2 | ER-HoxA9 myeloid progenitors, no estrogen, GFP autofluorescence flow cytometry; vehicle wells 0%, positive control 100% | fluorescence response, % (concentration not given with the values) | hit rate 7.4% among 2,300;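 active means over 5% cells positive for green fluorescent reporter, or over 2% positive for both it and APC stain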;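 further: range taken on the double positive population between DMSO and positive control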
* = called active by the depositor; i = inactive; ? = inconclusive; . = no result given; + = active, no number. The list is not random: actives were taken first. Their share in the collection is about 2.9%.

SMILES	Rtt109 Vps75	ABHD5 PLIN5 PPI	HGIII-sPLA2 inh	DAGLB inh	Myeloid diff 2	Cardio protect	Myeloid diff	GFP autofluor
Cc1cccc(Nc2ncccc2C(=O)NCc2cccs2)c1C	18	9	-10	-1	i	-5	i	0
N#Cc1ccc(-c2cccs2)nc1SCc1cccnc1	.	3	-6	.	?	0	.	.
Cc1cccn2cc(COc3ccc(-c4ccccc4)cc3)nc12	1	4	-19	-3	+	-20	+	1
COc1ccc(-c2cc(C(F)(F)F)nc(N3CCCCCC3)n2)cc1	4	-3	0	-12	i	-4	.	.
CC(=O)Nc1cc(-c2ccccc2)cn2c(-c3ccc(F)c(Cl)c3)cnc12	.	-12	3	.	i	2	.	.
N#Cc1c2nc3ccccc3nc2n2cc(NC(=O)c3ccc(F)cc3)ccc12	15	0	-14	0	i	34	i	3
O=C(Nc1ccc(C(=O)N2CCC(N3CCCC3)CC2)cc1)c1ccc(Br)o1	5	0	.	1	i	0	.	.
Cc1cc(C)n2nc(C(=O)OCC(=O)Nc3ccc(C)c(F)c3)nc2n1	7	-1	13	-1	i	14	i	0
CCOc1ccc(CCN2C(=O)C(=O)N([C@@H](Cc3ccccc3)CN3CCC[C@H]3CN3C(=O)C(=O)NC[C@@H]3CC(C)C)C[C@@H]2Cc2ccc(O)cc2)cc1	.	11	-25	.	i	.	i	0
COc1ccc(CNC(=O)c2cccc3c(-c4cccnc4)coc23)cc1OC	.	1	-4	.	i	-10	i	1
CC(C)c1nc2sc3c(=O)n(N)cnc3c2c2c1COC(C)(C)C2	-3	0	-1	-2	i	2	.	.
Cc1ccc(N/N=C/c2ccc3c(c2)OCCO3)cc1Cl	-6	-5	-1	-4	i	6	.	.
CN1CCN(c2ccc(CNC(=O)c3cc4ccccc4o3)cc2)CC1	2	15	13	-2	i	-1	.	.
O=[N+]([O-])c1ccc(Nc2ccccc2O)c2nonc12	1	5	-6	17	+	-16	i	2
CN(C)c1cc(Nc2ccc(O)cc2)c([N+](=O)[O-])c2nonc12	-6	2	-6	1	i	6	.	.
CCOC(=O)C1CN(S(=O)(=O)c2ccc(OC)cc2)c2ccccc2O1 (stereo unspecified)	0	-4	5	-4	i	-4	.	.
COc1cccc(-c2ccc(=O)n(CC(=O)Nc3ccc(S(=O)(=O)NCC(C)C)cc3)n2)c1	.	.	-47	.	.	.	.	.
C=CCn1c(-c2cccn(Cc3cccc(Cl)c3)c2=O)n[nH]c1=S	5	2	8	-4	i	-6	.	.
COc1ccc(Cn2c(C)nc3c(c2=O)c2nc4ccccc4nc2n3Cc2ccco2)cc1	1	33*	-5	5	i	-9	i	0
CCOC(=O)c1c(C)[nH]c(C)c1S(=O)(=O)NCC1CCN(Cc2cccc(Cl)c2)CC1	20	2	-32	-2	i	0	.	.
CCN1C(=O)[C@H]2[C@H]3CN=C(SCC4CC4)N3[C@@](Cc3ccccc3)(C(=O)OC)[C@H]2C1=O	?	8	11	0	i	14	i	0
CCN1C(=O)[C@H]2[C@H]3CN=C(SCc4ccccc4)N3[C@@](Cc3ccccc3)(C(=O)OC)[C@H]2C1=O	-1	-1	-4	-2	i	-2	i	1
COC(=O)CN1C(=O)Nc2ccc(C)cc2C1c1ccccc1 (stereo unspecified)	-2	-1	5	-2	i	-4	.	.
Cc1c(NC(=O)c2ccco2)cccc1C(=O)NN1C(=O)c2ccccc2C1=O	-1	-4	1	-2	i	3	.	.
Cc1cc(C)cc(NC(=O)C2CCCC2)c1	13	0	3	-2	+	4	i	0
SMILES	Rtt109 Vps75	ABHD5 PLIN5 PPI	HGIII-sPLA2 inh	DAGLB inh	Myeloid diff 2	Cardio protect	Myeloid diff	GFP autofluor
COc1cc(C)nc(NS(=O)(=O)c2ccc(C)cc2)n1	1	-9	1	-5	i	6	i	0
CC(C)(C)OC(=O)N1CC2(CCCCC2)CC1Cc1ccc(C(F)(F)F)cc1 (stereo unspecified)	.	-9	8	-18	i	-2	i	0
C[C@H](CO)N1C[C@H](C)[C@@H](CN(C)C(=O)Nc2ccc(C(F)(F)F)cc2)Oc2c(NS(=O)(=O)c3cn(C)cn3)cccc2C1=O	7	4	0	-3	i	6	.	.
O=C(CN(C(=O)c1ccccc1Cl)C1CCCCC1)Nc1ccc(Cl)c([N+](=O)[O-])c1	1	-3	0	-5	i	-25	.	.
C/C(=C/C(=O)NCc1ccccc1)C(=O)O	0	5	2	1	i	-9	.	.
COC(=O)c1c(C)[nH]c(C=O)c1-c1ccccc1	.	6	2	.	i	-3	.	.
FC(F)(F)c1cc(-c2ccccc2)nc(-n2cncn2)n1	-6	-2	1	-3	i	-2	.	.
CCSc1nc2ccc(OC)cc2cc1C#N	2	-2	0	-13	i	-20	.	.
Cc1cc(C)cc(C(=O)/C=C2\NC(=O)CS2)c1	23	4	-6	1	i	12	i	0
O=C(NC1CCCCC1)C(c1ccnc2ccccc12)N1CCOCC1 (stereo unspecified)	.	-2	15	.	i	2	.	.
COc1cc(NC(=S)NCCc2ccccc2)c(OC)cc1NC(=O)C(C)C	6	0	7	-2	i	-1	.	.
CN(C)S(=O)(=O)c1cccc(-c2cn3cccnc3n2)c1	0	-5	3	-1	i	4	.	.
C=Cn1ccnc1CC(O)c1ccc(OC)cc1 (stereo unspecified)	-7	5	-2	-5	i	-1	.	.
CC(C)Cc1nnc(NC(=O)CSc2nc(-c3ccccc3)cc(=O)[nH]2)s1	0	-4	-20	4	i	-12	.	.
COc1cc(CNc2ccc3[nH]c(=O)[nH]c3c2)ccc1OCc1ccccc1Cl	-7	-8	9	3	i	4	i	0
CC(=O)c1ccc(S(=O)(=O)N2CCN(C(=O)c3ccc(-n4nc(C)c(Cl)c4C)cc3)CC2)cc1	13	6	-4	0	i	-12	i	0
C/C(=C1/SC(N2CCCC2)=NC1=O)c1ccc(Br)cc1	3	2	6	2	+	2	+	1

Screening data as filed in PubChem BioAssay.
